Results filed as inconclusive are left out. Calls of active or inactive are those of the source. Unless noted, calls come from the whole dose curve; as a rule, active = well fitted curve in the direction sought with a large enough effect; inconclusive = small, poorly fitted or top-dose-only effect, or another doubt; inactive = no such curve, though single readings can be large; an effect the other way counts as inactive or inconclusive.
Legend:
[1] = AP1 Signaling Pathway (AID 357; active = well fitted curve in either direction with a large enough effect, not every such curve was filed as active;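 note: ME-180 reporter cells stimulated with EGF at its EC50 level; % is set by controls: 0 for no effect and ±100 for the full control effect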); details: ME-180 AP-1-bla reporter, EGF-induced, beta-lactamase ratio, 5 h; at 7.69 µM (top of the series) unless noted
Method in brief: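 Cells are seeded overnight, exposed to compound titrations and an EC50 level of EGF for 5 hours at 37 °C, then loaded with CCF4 dye for 2.5 hours. Beta-lactamase activity under the AP-1 element is read as a blue/green ratio.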

[2] = target: Cytochrome P450 1A2 (Homo sapiens) (UniProt P05177); test: p450-cyp1a2 (AID 410; calls by dose curve; note: potency is the fitted concentration of half-maximal effect;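 for activity change, negative = inhibition: -100% = full effect of reference inhibitor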)
Method in brief: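 Inhibition was calculated relative to 57 uM furafylline (full inhibition). The reaction used human CYP1A2 at 20nM with Luciferin-ME at its Km, 100uM, driven by an NADPH-regenerating system for 60 min at room temperature.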

[3] = NFAT Signaling Pathway (AID 444; active = well fitted curve in either direction with a large enough effect, not every such curve was filed as active;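 note: carbachol stimulus at about its EC50 of 1 µM final; % is set by controls: 0 for no effect and ±100 for the full control effect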); details: Jurkat NFAT-bla M1, carbachol, beta-lactamase ratio, 5 h; at 7.69 µM (top of the series) unless noted
Method in brief: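 Jurkat cells carrying an NFAT-driven β-lactamase reporter and co-transfected muscarinic M1 receptor were treated with compound plus carbachol (1 uM final, an EC50 level) for 5 h at 37 °C. CCF4 loading followed for 1 h at RT; 460/530 nm ratio gave %activity.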

[4] = target: Glucocorticoid receptor (Homo sapiens) (UniProt P04150); test: GR-GFP Redistribution (AID 450;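 active = compounds whose dose series gives a full or clear partial fitted curve of increased nuclear translocation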; note: potency is the fitted concentration of half-maximal effect); details: U2OS GR-GFP nuclear translocation, laser cytometry, 2 h
[5] = target: Glucocorticoid receptor (Homo sapiens) (UniProt P04150); test: GR-EFC Redistribution (AID 451; calls by dose curve; note: potency is the fitted concentration of half-maximal effect); details: CHO-K1 GR-EFC translocation, beta-gal luminescence, 2 h
Method in brief: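 CHO-K1 cells stably expressing nuclear-localized β-gal enzyme acceptor and GR fused C-terminally to the enzyme donor fragment; ligand-driven nuclear translocation restores β-gal by complementation. Compounds titrated up to 46 uM final, 2 h at 37 °C; luminescence read.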

[6] = target: Mitogen-activated protein kinase 10 (Mus musculus) (UniProt Q61831); test: JNK3 AlphaScreen Assay (AID 530; active = well fitted curve in either direction with a large enough effect, not every such curve was filed as active;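 note: kinase came from lysate of stimulated human HepG2 cells; signal reports phosphorylation of biotinylated GST-cJun 1-79 at Ser73 with 10 µM ATP; % is set by controls: 0 for no effect and ±100 for the full control effect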)
Method in brief: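 JNK3 came from HepG2 lysates pre-activated with IL-1beta and TNF-alpha and phosphorylated biotinylated GST-cJun (1-79) at 10 uM ATP, pH 7.6, room temperature. Compounds were titrated. AlphaScreen signal used anti-phospho-cJun (Ser73) antibody.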

[7] = target: 3',5'-cyclic-AMP phosphodiesterase 4B (Homo sapiens) (UniProt Q07343); test: qHTS Assay for Inhibitors of PDE-IV (AID 607; active = well fitted activation curve with a large enough effect in the main read-out, with a control signal flat, not every such curve was filed as active; note: % of control where 0% means no effect)
Method in brief: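 Cell-based read-out of cAMP via a modified cyclic nucleotide-gated channel and membrane potential dye (535/590 nm) in HEK293 cells expressing PDE4 endogenously. Compounds tested up to 22.9 uM final; 100 uM RO 20-1724 reference.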

[8] = target: Cytochrome P450 3A4 (Homo sapiens) (UniProt P08684); test: qHTS Assay for Activators of Cytochrome P450 3A4 (AID 885); note: nearly all actives have a fitted effect of over 65% in size; note: potency is the fitted concentration of half-maximal effect
Method in brief: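 Signal was normalized against complete inhibition by 57 uM ketoconazole. The reaction used 20nM CYP3A4 with 25uM Luciferin-PPXE, 10-min compound preincubation and a 60-min NADPH-supported step at RT.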

[9] = Stat Signaling Pathway (AID 446; active = well fitted curve in either direction with a large enough effect, not every such curve was filed as active;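 note: ME-180 cervical cancer cells given 40 pM IL-6 alongside compound; SIE-controlled beta-lactamase reporter measured as 460/530 nm FRET emission ratio; % is set by controls: 0 for no effect and ±100 for the full control effect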); details: ME-180 SIE beta-lactamase reporter, IL-6 stimulated, 5 h; at 7.69 µM (top of the series) unless noted
Method in brief: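 Reporter line: ME-180 cervical carcinoma, SIE-beta-lactamase. Treatment: compound with 40 pM IL-6, 5 hrs, 37 C, in low-serum OPTI-MEM with 10 mM HEPES pH 7.3. Detection: 460/530 nm fluorescence.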

[10] = target: Guanine nucleotide-binding protein G(i) subunit alpha-1 (Homo sapiens) (UniProt P63096); test: qHTS Assay for Inhibitors of RGS12 GoLoco Motif Activity (Green Fluorophore) (AID 879);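 note: 0% = labeled peptide with Gαi1 and full inhibition = labeled peptide alone without protein; negative values mean loss of peptide binding seen as reduced polarization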
Method in brief: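 Fluorescence polarization assay: 50 nM Gαi1 with 10 nM FITC-labeled RGS12 GoLoco peptide in 10 mM Tris pH 7.5, 150 mM NaCl, 0.1 mM GDP, 0.05% NP40, 10 min at room temperature with compound.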

[11] = target: Cytochrome P450 3A4 (Homo sapiens) (UniProt P08684); test: qHTS Assay for Inhibitors and Substrates of Cytochrome P450 3A4 (AID 884); note: % is set by controls: 0 for no effect and ±100 for the full control effect; nearly all actives have a fitted effect of over 50% in size
Method in brief: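 20 nM human CYP3A4 with 25 uM Luciferin-PPXE (at KM) in 200 mM KPO4, preincubated 10 min with compound; NADPH regeneration started a 60 min RT reaction. Luciferin detected by luminescence, normalized to 57 uM ketoconazole as full inhibition.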

[12] = qHTS Assay for Identification of Small Molecule Agonists for Thrombopoietin (TPO) Signaling Pathway (AID 917); note: % is set by controls: 0 for no effect and ±100 for the full control effect
Method in brief: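 IL-3-dependent murine pro-B Ba/F3 cells, stably transfected with human TPO receptor and GpIIb-promoter luciferase, are incubated 24 hrs at 37 C with test compound and 26 pM TPO; luciferase signal is read after 10 min at room temperature.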

[13] = target: Muscarinic acetylcholine receptor M1 (Rattus norvegicus) (UniProt P08482); test: qHTS Assay for Antagonists of Acetylcholine Muscarinic M1 Receptor: Measurement of IP-One Response (AID 944); note: nearly all actives have a fitted effect of over 75% in size
Method in brief: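 Steps: plate transfected CHO-M1 cells overnight; add test compound, 10 min; add carbachol (200 nM, EC80) in stimulation buffer with LiCl; incubate 30 min; add labelled IP1 tracer and anti-IP1 antibody in lysis buffer; read HTRF after 10 min.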

[14] = target: Pyruvate kinase PKM (Homo sapiens) (UniProt P14618); test: qHTS Assay for Activators of Human Muscle Pyruvate Kinase (AID 954; active = well fitted curve in the direction sought with a large enough effect, not every such curve was filed as active;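 note: 0% = uninhibited enzyme and -100% = no enzyme or full thiadiazolimine inhibition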)
Method in brief: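 Human PKM2 activity is measured as ATP generation, detected by luciferase-coupled luminescence. The enzyme (0.1 nM) acts on 0.5 mM PEP and 0.1 mM ADP for 1 h at ambient temperature; data are normalized to uninhibited and full-inhibition wells.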

[15] = target: Alpha-galactosidase A (Homo sapiens) (UniProt P06280); test: Counterscreen for Glucocerebrosidase Inhibitors: qHTS Assay for Human alpha-Galactosidase at pH 4.5 (AID 992); note: 0% is about no effect
Method in brief: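 Quantitative HTS: compounds tested from 0.7 nM up to 77 uM against 2 nM enzyme with 80 uM 4-MU alpha-D-galactopyranoside. The 20 min room-temperature reaction is stopped with 1M NaOH/1M glycine, pH 10.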

[16] = target: alpha-glucosidase (Oryza sativa, rice) (UniProt Q653V4); test: Counterscreen for Glucocerebrosidase Inhibitors: qHTS Assay for Rice alpha-Glucosidase at pH 5.0 (AID 997);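 note: 0% = full activity with enzyme and -100% = basal without enzyme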
Method in brief: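 Rice alpha-glucosidase (4 nM final) with 400 uM 4-methylumbelliferyl-alpha-D-glucopyranoside in citrate buffer pH 5.0, 20 min at room temperature, stopped at pH 10; fluorescence 365/440 nm, compounds 0.7 nM–77 uM, AC50 from Hill fits.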

[17] = qHTS Assay for Identification of Small Molecule Antagonists for NFkB Signaling Pathway (AID 895; active = well fitted inhibition curve with a large enough effect in the signal ratio, with a control signal flat, not every such curve was filed as active; the % refers to the signal ratio; note: % is set by controls: 0 for no effect and ±100 for the full control effect)
Method in brief: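 NFkB-bla ME-180 cervical carcinoma cells with beta-lactamase reporter under NFkB response element; compounds added, then TNF alpha at 10 pM final (EC50), 5 h at 37 C. LiveBLAzer substrate 2 h, room temperature; emission 460/530 nm at 405 nm excitation.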

[18] = target: Pyruvate kinase (Leishmania mexicana) (UniProt Q27686); test: qHTS Validation Assay for Inhibitors of Leishmania Mexicana Pyruvate Kinase (AID 945);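 note: 0% = DMSO only neutral control wells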
Method in brief: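 Purified LmPYK (E451W mutant, 0.2 nM) was incubated 1 h at room temperature with 0.5 mM PEP and 0.1 mM ADP in 50 mM imidazole pH 7.2, 50 mM KCl, 7 mM MgCl2; ATP formed was read by PKLight luminescence, normalized to DMSO wells.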

[19] = target: Cytochrome P450 2C9 (Homo sapiens) (UniProt P11712); test: qHTS Assay for Inhibitors and Substrates of Cytochrome P450 2C9 (AID 883); note: % is set by controls: 0 for no effect and ±100 for the full control effect; nearly all actives have a fitted effect of over 60% in size
Method in brief: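 CYP2C9 deoxyluciferin hydroxylation, 37C, 60 min with NADPH regeneration; 10nM enzyme, 100uM Luciferin-H (KM). Glo detection reagent stopped reaction; luminescence normalized to sulphaphenazole (57uM) full inhibition.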

[20] = target: Cytochrome P450 2D6 (Homo sapiens) (UniProt P10635); test: qHTS Assay for Inhibitors and Substrates of Cytochrome P450 2D6 (AID 891);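 note: luciferin methyl ether substrate demethylated by CYP2D6 with NADPH regeneration; % is set by controls: 0 for no effect and ±100 for the full control effect; nearly all actives have a fitted effect of over 60% in size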
Method in brief: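 Human CYP2D6 (5 nM) with 30 uM Luciferin-ME EGE (at Km) in 100 mM KPO4, compound preincubated 10 min, then NADPH regeneration system for 60 min at room temperature. Luciferin read by luminescence; normalized to 1.43 uM quinidine.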

[21] = target: Cytochrome P450 2C19 (Homo sapiens) (UniProt P33261); test: qHTS Assay for Inhibitors and Substrates of Cytochrome P450 2C19 (AID 899); note: % is set by controls: 0 for no effect and ±100 for the full control effect; nearly all actives have a fitted effect of over 60% in size
Method in brief: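 In 50mM KPO4, the reaction held 5nM enzyme and KM-level (10uM) Luciferin-H EGE; it ran 60 min at 37C after NADPH regeneration and a 10 min compound preincubation. Luminescence values were scaled to 57uM ketoconazole as complete inhibition.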

Cytochrome P450 3A4 (Homo sapiens), sequence (P08684 whole entry, looked up): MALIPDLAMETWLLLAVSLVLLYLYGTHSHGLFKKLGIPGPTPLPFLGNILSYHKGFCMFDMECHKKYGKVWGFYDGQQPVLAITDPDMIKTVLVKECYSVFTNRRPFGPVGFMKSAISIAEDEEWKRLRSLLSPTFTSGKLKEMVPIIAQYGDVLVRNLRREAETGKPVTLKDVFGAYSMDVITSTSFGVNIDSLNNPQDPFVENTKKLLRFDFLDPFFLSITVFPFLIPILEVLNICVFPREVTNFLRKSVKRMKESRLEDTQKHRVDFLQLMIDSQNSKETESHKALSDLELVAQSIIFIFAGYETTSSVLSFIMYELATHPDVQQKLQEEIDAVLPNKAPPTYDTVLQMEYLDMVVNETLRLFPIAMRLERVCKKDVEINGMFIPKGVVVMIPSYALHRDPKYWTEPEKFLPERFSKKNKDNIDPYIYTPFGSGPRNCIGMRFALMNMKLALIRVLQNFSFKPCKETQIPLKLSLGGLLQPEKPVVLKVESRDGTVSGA
Cytochrome P450 1A2 (Homo sapiens), sequence (P05177 whole entry, looked up): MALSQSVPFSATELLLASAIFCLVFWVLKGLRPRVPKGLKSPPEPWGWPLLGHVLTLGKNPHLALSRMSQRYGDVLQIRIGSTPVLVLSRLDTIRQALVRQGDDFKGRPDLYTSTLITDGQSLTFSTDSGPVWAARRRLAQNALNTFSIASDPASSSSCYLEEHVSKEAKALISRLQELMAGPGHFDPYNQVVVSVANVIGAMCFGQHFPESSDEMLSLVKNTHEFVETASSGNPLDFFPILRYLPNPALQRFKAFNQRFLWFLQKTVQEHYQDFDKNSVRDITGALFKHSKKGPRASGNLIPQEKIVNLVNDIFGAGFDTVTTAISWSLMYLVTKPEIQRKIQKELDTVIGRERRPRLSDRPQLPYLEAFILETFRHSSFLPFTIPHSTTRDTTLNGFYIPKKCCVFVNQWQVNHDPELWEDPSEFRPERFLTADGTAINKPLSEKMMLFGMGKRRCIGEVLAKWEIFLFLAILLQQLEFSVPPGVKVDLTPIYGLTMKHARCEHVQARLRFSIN
Glucocorticoid receptor (Homo sapiens), sequence (P04150 whole entry, looked up, the tested form may be a part): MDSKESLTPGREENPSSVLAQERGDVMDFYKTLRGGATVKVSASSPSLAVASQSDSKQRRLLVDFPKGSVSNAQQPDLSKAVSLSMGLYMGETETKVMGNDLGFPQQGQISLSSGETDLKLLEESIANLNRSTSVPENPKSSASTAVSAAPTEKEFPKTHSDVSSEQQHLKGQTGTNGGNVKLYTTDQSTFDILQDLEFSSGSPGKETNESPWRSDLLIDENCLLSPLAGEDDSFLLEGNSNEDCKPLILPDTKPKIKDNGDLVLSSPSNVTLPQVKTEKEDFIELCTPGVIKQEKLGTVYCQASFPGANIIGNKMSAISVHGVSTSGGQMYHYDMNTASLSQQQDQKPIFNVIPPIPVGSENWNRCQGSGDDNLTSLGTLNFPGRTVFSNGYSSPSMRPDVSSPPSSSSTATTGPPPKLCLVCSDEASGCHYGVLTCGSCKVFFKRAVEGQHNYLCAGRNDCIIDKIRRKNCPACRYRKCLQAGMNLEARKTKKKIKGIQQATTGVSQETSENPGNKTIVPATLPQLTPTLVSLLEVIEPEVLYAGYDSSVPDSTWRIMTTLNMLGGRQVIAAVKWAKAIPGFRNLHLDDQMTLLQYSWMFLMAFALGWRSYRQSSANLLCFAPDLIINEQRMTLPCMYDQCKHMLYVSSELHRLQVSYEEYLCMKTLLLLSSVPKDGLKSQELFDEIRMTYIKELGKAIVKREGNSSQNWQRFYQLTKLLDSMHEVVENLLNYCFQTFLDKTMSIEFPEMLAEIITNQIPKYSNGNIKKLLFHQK
3',5'-cyclic-AMP phosphodiesterase 4B (Homo sapiens), sequence (Q07343 whole entry, looked up): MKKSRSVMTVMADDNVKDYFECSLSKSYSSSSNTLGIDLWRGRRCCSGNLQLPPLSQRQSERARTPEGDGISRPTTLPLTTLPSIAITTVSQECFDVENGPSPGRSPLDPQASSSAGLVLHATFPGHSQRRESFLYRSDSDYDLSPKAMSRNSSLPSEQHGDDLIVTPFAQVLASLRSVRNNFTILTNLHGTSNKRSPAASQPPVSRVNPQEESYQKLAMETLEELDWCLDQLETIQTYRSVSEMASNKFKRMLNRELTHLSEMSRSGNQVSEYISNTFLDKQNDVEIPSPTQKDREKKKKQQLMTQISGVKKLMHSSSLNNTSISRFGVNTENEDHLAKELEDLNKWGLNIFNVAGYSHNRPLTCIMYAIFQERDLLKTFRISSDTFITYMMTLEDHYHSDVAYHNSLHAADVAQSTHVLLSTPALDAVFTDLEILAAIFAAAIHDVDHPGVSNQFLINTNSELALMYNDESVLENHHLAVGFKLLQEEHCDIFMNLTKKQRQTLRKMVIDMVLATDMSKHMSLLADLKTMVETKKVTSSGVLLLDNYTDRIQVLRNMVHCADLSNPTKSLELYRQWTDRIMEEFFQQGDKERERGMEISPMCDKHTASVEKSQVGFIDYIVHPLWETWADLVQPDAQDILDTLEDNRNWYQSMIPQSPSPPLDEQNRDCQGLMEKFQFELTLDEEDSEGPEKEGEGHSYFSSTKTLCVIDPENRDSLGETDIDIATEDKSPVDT
Pyruvate kinase PKM (Homo sapiens), sequence (P14618 whole entry, looked up): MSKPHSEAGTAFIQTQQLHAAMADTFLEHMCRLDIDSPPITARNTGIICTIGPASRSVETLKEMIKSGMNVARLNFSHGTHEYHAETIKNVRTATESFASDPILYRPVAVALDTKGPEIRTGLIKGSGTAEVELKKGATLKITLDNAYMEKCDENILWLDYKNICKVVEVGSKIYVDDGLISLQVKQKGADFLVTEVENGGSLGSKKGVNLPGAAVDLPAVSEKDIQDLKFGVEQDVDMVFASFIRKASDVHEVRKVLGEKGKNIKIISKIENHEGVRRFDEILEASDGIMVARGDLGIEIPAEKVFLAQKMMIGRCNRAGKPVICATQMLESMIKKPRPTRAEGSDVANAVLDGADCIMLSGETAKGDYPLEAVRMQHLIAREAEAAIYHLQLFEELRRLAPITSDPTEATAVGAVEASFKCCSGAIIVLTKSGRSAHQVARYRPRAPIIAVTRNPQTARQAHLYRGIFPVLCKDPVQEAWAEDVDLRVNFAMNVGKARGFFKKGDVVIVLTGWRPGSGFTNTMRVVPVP
Guanine nucleotide-binding protein G(i) subunit alpha-1 (Homo sapiens), sequence (P63096 whole entry, looked up): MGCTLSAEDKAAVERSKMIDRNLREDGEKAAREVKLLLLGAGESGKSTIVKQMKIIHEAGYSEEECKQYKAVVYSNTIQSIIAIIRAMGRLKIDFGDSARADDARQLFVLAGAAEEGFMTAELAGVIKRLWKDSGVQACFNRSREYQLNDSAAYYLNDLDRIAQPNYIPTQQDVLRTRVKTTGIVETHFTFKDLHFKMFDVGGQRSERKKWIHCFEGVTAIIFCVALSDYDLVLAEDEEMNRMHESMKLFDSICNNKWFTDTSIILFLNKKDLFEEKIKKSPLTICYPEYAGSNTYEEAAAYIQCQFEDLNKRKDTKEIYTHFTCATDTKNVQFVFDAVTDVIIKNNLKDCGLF
Alpha-galactosidase A (Homo sapiens), sequence (P06280 whole entry, looked up): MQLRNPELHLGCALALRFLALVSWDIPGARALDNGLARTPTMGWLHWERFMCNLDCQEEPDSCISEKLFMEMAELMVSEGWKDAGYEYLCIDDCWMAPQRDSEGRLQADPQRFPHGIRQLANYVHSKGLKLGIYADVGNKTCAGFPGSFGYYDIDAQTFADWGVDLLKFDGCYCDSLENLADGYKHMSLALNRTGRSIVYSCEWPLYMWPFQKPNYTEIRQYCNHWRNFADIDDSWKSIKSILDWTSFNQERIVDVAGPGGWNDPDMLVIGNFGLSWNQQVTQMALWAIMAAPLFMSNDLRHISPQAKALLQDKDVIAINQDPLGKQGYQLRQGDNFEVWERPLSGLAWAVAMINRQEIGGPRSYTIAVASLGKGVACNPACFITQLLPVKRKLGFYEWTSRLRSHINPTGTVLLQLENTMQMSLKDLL
Muscarinic acetylcholine receptor M1 (Rattus norvegicus), sequence (P08482 whole entry, looked up): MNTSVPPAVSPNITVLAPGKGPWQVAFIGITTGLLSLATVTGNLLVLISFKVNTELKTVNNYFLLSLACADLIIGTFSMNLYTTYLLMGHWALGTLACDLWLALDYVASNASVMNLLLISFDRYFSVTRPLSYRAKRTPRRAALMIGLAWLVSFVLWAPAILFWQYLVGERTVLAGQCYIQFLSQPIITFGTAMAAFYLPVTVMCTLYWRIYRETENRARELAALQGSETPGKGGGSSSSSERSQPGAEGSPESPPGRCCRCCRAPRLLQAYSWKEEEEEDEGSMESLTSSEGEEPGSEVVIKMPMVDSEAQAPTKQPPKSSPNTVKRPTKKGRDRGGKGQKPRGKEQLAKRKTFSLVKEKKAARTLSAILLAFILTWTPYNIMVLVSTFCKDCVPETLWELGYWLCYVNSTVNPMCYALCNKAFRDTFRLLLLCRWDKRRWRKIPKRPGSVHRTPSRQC
Cytochrome P450 2C19 (Homo sapiens), sequence (P33261 whole entry, looked up): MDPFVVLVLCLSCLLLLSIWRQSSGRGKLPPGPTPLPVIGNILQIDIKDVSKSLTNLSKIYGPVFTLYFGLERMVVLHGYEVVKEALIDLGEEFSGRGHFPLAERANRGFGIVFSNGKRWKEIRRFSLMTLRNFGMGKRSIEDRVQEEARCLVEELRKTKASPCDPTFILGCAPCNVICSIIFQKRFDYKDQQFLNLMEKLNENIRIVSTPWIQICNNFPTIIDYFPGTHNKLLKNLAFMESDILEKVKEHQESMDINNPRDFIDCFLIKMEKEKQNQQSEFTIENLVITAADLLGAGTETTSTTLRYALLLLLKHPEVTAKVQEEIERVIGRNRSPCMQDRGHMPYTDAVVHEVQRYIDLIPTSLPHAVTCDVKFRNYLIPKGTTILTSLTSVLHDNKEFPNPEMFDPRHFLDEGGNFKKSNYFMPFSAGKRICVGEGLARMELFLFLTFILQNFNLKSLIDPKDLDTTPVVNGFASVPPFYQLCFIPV

N=C(N)SCc1cccc2c(=O)cc(-c3ccccc3)oc12
inactive: activity change, negative = inhibition [1] 28% | activity change, negative = inhibition [3] -23% | Potency [4] > 46 µM | Potency [5] > 9.22 µM | Potency [6] | Potency [7] | Potency [8]
active: Potency [2] 0.126 µM

O[C@H](CN1CCN(c2cccc(Cl)c2)CC1)C(c1ccccc1)c1ccccc1
active: Potency [2] 12.6 µM | Potency [8] 7.94 µM
inactive: activity change, negative = inhibition [1] -10.5% [at 38 µM] | activity, negative = inhibition [9] 24.9% [at 38 µM] | Potency [4] > 46 µM | Potency [5] > 46 µM | Potency [6] | Potency [7] | outcome [10] | Potency [11] | outcome [12] | Potency [13] | outcome [14] | outcome [15] | Potency [16]

C[C@@H]1C(=O)N(C)C(=O)c2nc[nH]c21
inactive: activity change, negative = inhibition [1] -6.31% [at 38 µM] | Potency [2] | activity, negative = inhibition [9] 15% [at 38 µM] | Potency [4] > 46 µM | Potency [5] > 46 µM | Potency [7] | outcome [10] | Potency [17] | outcome [12] | outcome [18] | outcome [14] | outcome [15] | Potency [16]

CN[C@@H](CC(C)C)C(=O)N[C@@H]1C(=O)N[C@H](CC(N)=O)C(=O)N[C@H]2C(=O)N[C@H]3C(=O)N[C@H](C(=O)N[C@H](C(=O)O)c4cc(O)cc(O)c4-c4cc3ccc4O)[C@H](O)c3ccc(c(Cl)c3)Oc3cc2cc(c3O[C@@H]2O[C@@H](CO)[C@@H](O)[C@@H](O)[C@H]2O[C@H]2C[C@](C)(N)[C@H](O)[C@H](C)O2)Oc2ccc(cc2Cl)[C@@H]1O
inactive: activity change, negative = inhibition [1] -0.977% [at 38 µM] | activity change, negative = inhibition [3] 0.625% [at 38 µM] | activity, negative = inhibition [9] 4.5% [at 38 µM] | Potency [4] > 46 µM | Potency [5] > 46 µM | Potency [6] | Potency [7] | outcome [10] | outcome [12] | outcome [14] | Potency [16]

CC(=O)OCC(=O)[C@@]1(O)CC[C@@H]2[C@@H]3CCC4=CC(=O)CC[C@@]4(C)[C@H]3C(=O)C[C@]21C
inactive: Potency [2] | activity change, negative = inhibition [3] 5.8% [at 38 µM] | activity, negative = inhibition [9] -12.6% [at 38 µM] | Potency [5] > 46 µM | Potency [6] | Potency [7] | Potency [19] | Potency [20] | Potency [21]

— PubChem BioAssay (NCATS)
